According to PubChem BioAssay AID1159580 (chemical genetic matrix, 2015):
Among all 5,500 compounds or so, about 2,000 (36%) were called active. About 18% were inconclusive and are not listed. Cut-off read from the data, not from the text of the source: active = normalized growth mostly below about 0.91 (no sharp cut-off); inconclusive = no clear call, values can overlap the other calls; inactive = mostly above about 0.92. The list shows a part of the results.

Test: chemical genetic growth profiling, strain panel (AID 1159580);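 note: tested at 20 µM; growth read once vehicle control cultures reached saturation at 30 °C; 1 = growth at the plate median or of vehicle wells; lower values mean less growth of the strain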
Conditions: growth OD

Measured: normalized growth

Cn1c(=O)[nH]c2nc[nH]c2c1=O
inactive: S. cerevisiae deletion strains, locus YAL021C, strain ccr4, active compounds read low 0.98 | S. cerevisiae deletion strains, locus YAL026C, strain drs2, active compounds read low 1.01 | S. cerevisiae deletion strains, locus YAL030W, strain snc1, active compounds read low 1 | S. cerevisiae deletion strains, locus YBL061C, strain skt5, active compounds read low 0.992 | S. cerevisiae deletion strains, locus YBR009C, strain hhf1, active compounds read low 0.992 | S. cerevisiae deletion strains, locus YBR021W, strain FUR4, active compounds read low 1.01 | S. cerevisiae deletion strains, locus YBR023C, strain chs3, active compounds read low 0.993 | S. cerevisiae deletion strains, locus YBR171W, strain sec66, active compounds read low 0.972 | S. cerevisiae deletion strains, locus YBR229C, strain ROT2, active compounds read low 0.995 | S. cerevisiae deletion strains, locus YBR231C, strain swc5, active compounds read low 0.989 | S. cerevisiae deletion strains, locus YBR279W, strain paf1, active compounds read low 1 | S. cerevisiae deletion strains, locus YCL011C, strain gbp2, active compounds read low 0.996 | S. cerevisiae deletion strains, locus YCL016C, strain dcc1, active compounds read low 0.994 | S. cerevisiae deletion strains, locus YCL029C, strain bik1, active compounds read low 0.992 | S. cerevisiae deletion strains, locus YCL061C, strain MRC1, active compounds read low 0.999 | S. cerevisiae deletion strains, locus YCL069W, strain vba3, active compounds read low 0.993 | S. cerevisiae deletion strains, locus YCR088W, strain abp1, active compounds read low 1.01 | S. cerevisiae deletion strains, locus YDL005C, strain med2, active compounds read low 0.993 | S. cerevisiae deletion strains, locus YDL035C, strain GPR1, active compounds read low 1.01 | S. cerevisiae deletion strains, locus YDL040C, strain nat1, active compounds read low 0.987 | S. cerevisiae deletion strains, locus YDL074C, strain BRE1, active compounds read low 1.04 | S. cerevisiae deletion strains, locus YDL101C, strain DUN1, active compounds read low 1.01 | S. cerevisiae deletion strains, locus YDL134C, strain PPH21, active compounds read low 1 | S. cerevisiae deletion strains, locus YDL185W, strain tfp1, active compounds read low 1.01 | S. cerevisiae deletion strains, locus YDL192W, strain arf1, active compounds read low 0.985 | S. cerevisiae deletion strains, locus YDR001C, strain nth1, active compounds read low 1 | S. cerevisiae deletion strains, locus YDR069C, strain doa4, active compounds read low 1 | S. cerevisiae deletion strains, locus YDR101C, strain arx1, active compounds read low 0.995 | S. cerevisiae deletion strains, locus YDR137W, strain rgp1, active compounds read low 0.976 | S. cerevisiae deletion strains, locus YDR159W, strain sac3, active compounds read low 1.01 | S. cerevisiae deletion strains, locus YDR162C, strain NBP2, active compounds read low 1.03 | S. cerevisiae deletion strains, locus YDR195W, strain ref2 0.966 | S. cerevisiae deletion strains, locus YDR297W, strain sur2, active compounds read low 1 | S. cerevisiae deletion strains, locus YDR318W, strain mcm21, active compounds read low 0.994 | S. cerevisiae deletion strains, locus YDR334W, strain swr1, active compounds read low 0.998 | S. cerevisiae deletion strains, locus YDR335W, strain msn5, active compounds read low 0.987 | S. cerevisiae deletion strains, locus YDR388W, active compounds read low 0.994 | S. cerevisiae deletion strains, locus YDR392W, strain spt3, active compounds read low 0.972 | S. cerevisiae deletion strains, locus YDR502C, strain sam2, active compounds read low 0.997 | S. cerevisiae deletion strains, locus YEL003W, strain gim4, active compounds read low 1.01 | S. cerevisiae deletion strains, locus YEL037C, strain rad23, active compounds read low 0.992 | S. cerevisiae deletion strains, locus YEL061C, strain CIN8 (second series), active compounds read low 0.995 | S. cerevisiae deletion strains, locus YEL061C, strain CIN8, active compounds read low 1 | S. cerevisiae deletion strains, locus YER015W, strain faa2, active compounds read low 1.01 | S. cerevisiae deletion strains, locus YER016W, strain bim1, active compounds read low 0.993 | S. cerevisiae deletion strains, locus YER110C, active compounds read low 1 | S. cerevisiae deletion strains, locus YER111C, strain swi4, active compounds read low 0.99 | S. cerevisiae deletion strains, locus YER155C, strain BEM2 (second series), active compounds read low 0.992 | S. cerevisiae deletion strains, locus YER155C, strain BEM2, active compounds read low 1.01 | S. cerevisiae deletion strains, locus YER167W, strain BCK2, active compounds read low 0.997 | S. cerevisiae deletion strains, locus YFR010W, strain ubp6, active compounds read low 1.01 | S. cerevisiae deletion strains, locus YGL078C, strain dbp3, active compounds read low 1.01 | S. cerevisiae deletion strains, locus YGL086W, strain mad1, active compounds read low 1.01 | S. cerevisiae deletion strains, locus YGL167C, strain pmr1, active compounds read low 1 | S. cerevisiae deletion strains, locus YGL173C, strain kem1, active compounds read low 1.02 | S. cerevisiae deletion strains, locus YGL227W, strain vid30, active compounds read low 1 | S. cerevisiae deletion strains, locus YGL240W, strain doc1, active compounds read low 1.01 | S. cerevisiae deletion strains, locus YGL248W, strain PDE1, active compounds read low 0.996 | S. cerevisiae deletion strains, locus YGL253W, strain hxk2, active compounds read low 1 | S. cerevisiae deletion strains, locus YGR078C, strain PAC10, active compounds read low 1.01 | S. cerevisiae deletion strains, locus YGR135W, strain pre9, active compounds read low 1.01 | S. cerevisiae deletion strains, locus YGR252W, strain gcn5, active compounds read low 1.01 | S. cerevisiae deletion strains, locus YHR013C, strain ard1, active compounds read low 0.989 | S. cerevisiae deletion strains, locus YHR027C, strain rpn1, active compounds read low 1.02 | S. cerevisiae deletion strains, locus YHR030C, strain SLT2, active compounds read low 1.02 | S. cerevisiae deletion strains, locus YHR079C, strain IRE1 (second series), active compounds read low 1 | S. cerevisiae deletion strains, locus YHR094C, strain hxt1, active compounds read low 0.993 | S. cerevisiae deletion strains, locus YHR129C, strain ARP1, active compounds read low 1 | S. cerevisiae deletion strains, locus YHR142W, strain chs7, active compounds read low 0.997 | S. cerevisiae deletion strains, locus YHR200W, strain rpn10, active compounds read low 0.983 | S. cerevisiae deletion strains, locus YIL066C, strain RNR3, active compounds read low 1.01 | S. cerevisiae deletion strains, locus YIL073C, strain SPO22, active compounds read low 1.03 | S. cerevisiae deletion strains, locus YIL125W, strain kgd1, active compounds read low 1 | S. cerevisiae deletion strains, locus YIR030C, strain dcg1, active compounds read low 0.995 | S. cerevisiae deletion strains, locus YJL092W, strain hpr5, active compounds read low 1 | S. cerevisiae deletion strains, locus YJL095W, strain BCK1 (second series), active compounds read low 0.997 | S. cerevisiae deletion strains, locus YJL095W, strain BCK1, active compounds read low 1.03 | S. cerevisiae deletion strains, locus YJL115W, strain asf1, active compounds read low 1.01 | S. cerevisiae deletion strains, locus YJL129C, strain trk1, active compounds read low 1.01 | S. cerevisiae deletion strains, locus YJL134W, strain LCB3, active compounds read low 1.01 | S. cerevisiae deletion strains, locus YJL154C, strain vps35, active compounds read low 0.997 | S. cerevisiae deletion strains, locus YJL164C, strain tpk1, active compounds read low 0.981 | S. cerevisiae deletion strains, locus YJL166W, strain qcr8, active compounds read low 0.995 | S. cerevisiae deletion strains, locus YJL168C, strain set2, active compounds read low 0.994 | S. cerevisiae deletion strains, locus YJL187C, strain SWE1 (second series), active compounds read low 1.01 | S. cerevisiae deletion strains, locus YJL187C, strain SWE1, active compounds read low 1 | S. cerevisiae deletion strains, locus YJR043C, strain POL32, active compounds read low 1.03 | S. cerevisiae deletion strains, locus YJR075W, strain HOC1, active compounds read low 1.01 | S. cerevisiae deletion strains, locus YKL068W, active compounds read low 1 | S. cerevisiae deletion strains, locus YKL085W, strain MDH1 (second series), active compounds read low 1.02 | S. cerevisiae deletion strains, locus YKL085W, strain MDH1, active compounds read low 1.02 | S. cerevisiae deletion strains, locus YKL160W, strain elf1, active compounds read low 0.978 | S. cerevisiae deletion strains, locus YKL190W, strain CNB1, active compounds read low 1.02 | S. cerevisiae deletion strains, locus YKR001C, strain vps1, active compounds read low 1.01 | S. cerevisiae deletion strains, locus YKR026C, strain gcn3, active compounds read low 0.999 | S. cerevisiae deletion strains, locus YKR091W, strain srl3, active compounds read low 0.997 | S. cerevisiae deletion strains, locus YLL001W, strain dnm1, active compounds read low 0.977 | S. cerevisiae deletion strains, locus YLL026W, active compounds read low 1 | S. cerevisiae deletion strains, locus YLL041C, strain sdh2, active compounds read low 0.999 | S. cerevisiae deletion strains, locus YLR027C, strain aat2, active compounds read low 0.991 | S. cerevisiae deletion strains, locus YLR039C, strain RIC1, active compounds read low 1.03 | S. cerevisiae deletion strains, locus YLR058C, strain SHM2, active compounds read low 1.01 | S. cerevisiae deletion strains, locus YLR102C, strain apc9, active compounds read low 1.01 | S. cerevisiae deletion strains, locus YLR221C, strain rsa3, active compounds read low 1.01 | S. cerevisiae deletion strains, locus YLR258W, strain gsy2, active compounds read low 1.01 | S. cerevisiae deletion strains, locus YLR262C, strain YPT6 (second series), active compounds read low 0.979 | S. cerevisiae deletion strains, locus YLR262C, strain YPT6, active compounds read low 1.04 | S. cerevisiae deletion strains, locus YLR268W, strain sec22, active compounds read low 1.01 | S. cerevisiae deletion strains, locus YLR320W, strain mms22, active compounds read low 1 | S. cerevisiae deletion strains, locus YLR330W, strain CHS5, active compounds read low 1 | S. cerevisiae deletion strains, locus YLR342W, strain FKS1 (second series), active compounds read low 1.01 | S. cerevisiae deletion strains, locus YLR342W, strain FKS1, active compounds read low 1 | S. cerevisiae deletion strains, locus YLR357W, strain rsc2, active compounds read low 0.977 | S. cerevisiae deletion strains, locus YLR370C, strain arc18, active compounds read low 0.999 | S. cerevisiae deletion strains, locus YLR371W, strain rom2, active compounds read low 1 | S. cerevisiae deletion strains, locus YLR384C, strain iki3, active compounds read low 1 | S. cerevisiae deletion strains, locus YLR418C, strain cdc73, active compounds read low 1.01 | S. cerevisiae deletion strains, locus YML016C, strain PPZ1, active compounds read low 1 | S. cerevisiae deletion strains, locus YML032C, strain rad52, active compounds read low 0.991 | S. cerevisiae deletion strains, locus YML120C, strain ndi1, active compounds read low 1 | S. cerevisiae deletion strains, locus YML124C, strain tub3, active compounds read low 0.996 | S. cerevisiae deletion strains, locus YMR058W, strain fet3, active compounds read low 1.01 | S. cerevisiae deletion strains, locus YMR078C, strain ctf18, active compounds read low 0.996 | S. cerevisiae deletion strains, locus YMR125W, strain sto1, active compounds read low 0.998 | S. cerevisiae deletion strains, locus YMR129W, active compounds read low 1 | S. cerevisiae deletion strains, locus YMR205C, strain PFK2, active compounds read low 0.998 | S. cerevisiae deletion strains, locus YMR223W, strain ubp8, active compounds read low 0.991 | S. cerevisiae deletion strains, locus YMR231W, strain pep5, active compounds read low 0.967 | S. cerevisiae deletion strains, locus YMR307W, strain GAS1, active compounds read low 1.05 | S. cerevisiae deletion strains, locus YNL067W, strain RPL9B, active compounds read low 1.02 | S. cerevisiae deletion strains, locus YNL071W, strain lat1, active compounds read low 1 | S. cerevisiae deletion strains, locus YNL153C, strain GIM3, active compounds read low 0.998 | S. cerevisiae deletion strains, locus YNL209W, strain ssb2, active compounds read low 0.998 | S. cerevisiae deletion strains, locus YNL233W, strain BNI4, active compounds read low 1.01 | S. cerevisiae deletion strains, locus YNL248C, strain rpa49, active compounds read low 1.01 | S. cerevisiae deletion strains, locus YNL250W, strain rad50, active compounds read low 0.994 | S. cerevisiae deletion strains, locus YNL271C, strain bni1, active compounds read low 1 | S. cerevisiae deletion strains, locus YNL298W, strain CLA4, active compounds read low 0.999 | S. cerevisiae deletion strains, locus YNL307C, strain MCK1, active compounds read low 1 | S. cerevisiae deletion strains, locus YNL322C, strain KRE1 (second series), active compounds read low 1.01 | S. cerevisiae deletion strains, locus YNL322C, strain KRE1, active compounds read low 1.01 | S. cerevisiae deletion strains, locus YNR049C, strain mso1, active compounds read low 1.02 | S. cerevisiae deletion strains, locus YNR052C, strain pop2, active compounds read low 0.996 | S. cerevisiae deletion strains, locus YOL012C, strain htz1 0.704 | S. cerevisiae deletion strains, locus YOL147C, strain pex11, active compounds read low 1.01 | S. cerevisiae deletion strains, locus YOR001W, strain rrp6, active compounds read low 1.02 | S. cerevisiae deletion strains, locus YOR061W, strain CKA2, active compounds read low 1.01 | S. cerevisiae deletion strains, locus YOR069W, strain VPS5, active compounds read low 1.01 | S. cerevisiae deletion strains, locus YOR070C, strain gyp1, active compounds read low 1 | S. cerevisiae deletion strains, locus YOR080W, strain dia2, active compounds read low 1.01 | S. cerevisiae deletion strains, locus YOR083W, strain WHI5, active compounds read low 0.975 | S. cerevisiae deletion strains, locus YOR106W, strain vam3, active compounds read low 1 | S. cerevisiae deletion strains, locus YOR136W, strain idh2, active compounds read low 0.998 | S. cerevisiae deletion strains, locus YOR144C, strain elg1, active compounds read low 0.996 | S. cerevisiae deletion strains, locus YOR184W, strain ser1, active compounds read low 1.02 | S. cerevisiae deletion strains, locus YOR265W, strain rbl2, active compounds read low 0.994 | S. cerevisiae deletion strains, locus YOR270C, strain vph1, active compounds read low 1 | S. cerevisiae deletion strains, locus YOR290C, strain snf2, active compounds read low 0.961 | S. cerevisiae deletion strains, locus YOR316C, strain cot1, active compounds read low 0.992 | S. cerevisiae deletion strains, locus YPL051W, strain arl3, active compounds read low 0.97 | S. cerevisiae deletion strains, locus YPL078C, strain atp4, active compounds read low 0.97 | S. cerevisiae deletion strains, locus YPL106C, strain sse1, active compounds read low 0.994 | S. cerevisiae deletion strains, locus YPL240C, strain hsp82, active compounds read low 0.999 | S. cerevisiae deletion strains, locus YPL241C, strain CIN2, active compounds read low 1.01 | S. cerevisiae deletion strains, locus YPR119W, strain clb2, active compounds read low 0.995 | S. cerevisiae deletion strains, locus YPR141C, strain kar3, active compounds read low 0.997 | S. cerevisiae deletion strains, locus YPR163C, strain tif3, active compounds read low 0.988 | S. cerevisiae deletion strains, locus YPR167C, strain met16, active compounds read low 0.997 | S. cerevisiae deletion strains, strain wtn01, active compounds read low 1.02 | S. cerevisiae strains, strain wild type, active compounds read low 1.01
